# Compound activity (PubChem)
# p53 reactivator: re-activators of mutant p53. H1299 p53-A138V BP100-luciferase reporter, luminescence, 24 h. Potency, µM (top dose mostly 92.2 µM), without a hit: at the highest dose activity change, positive = activation, most hits filed as activators. 0.063% of 320,000 active. AID 504706; active = well fitted activation curve with a large enough effect; inconclusive = small, poorly fitted or top-dose-only effect; inactive = no such curve, though single readings can be large or run the other way; also: potency is read from the fitted curve at half-maximal effect; % of control where 0% means no effect; nearly all actives have a fitted effect of over 45% in size
#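 p53-null H1299 cells stably carrying temperature-sensitive p53-A138V and a BP100-luciferase reporter were pinned with compounds (4-point, 1:5 series) and held 24 hrs at 37 deg C. Luminescence was read 10 min after detection reagent.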
# Menin MLL FP TR: inhibitors of human menin-MLL interaction, mutant MLL peptide; O00255; Menin + Texas Red MLL mutant peptide, fluorescence polarization; Potency, µM (top dose mostly 61.6 µM), without a hit: top-dose FP activity change, negative = inhibition, usual class: inhibitors; 0.23% of 270,000 active; AID 1768; active = well fitted inhibition curve with a large enough effect in the polarisation, with a control signal flat, not every such curve was filed as active; inconclusive = small, poorly fitted or top-dose-only effect, or effect the other way, or a change in a side signal; inactive = no such curve, though single readings can be large or run the other way; the % refers to the polarisation; also: potency is read from the fitted curve at half-maximal effect; % of control where 0% means no effect
# Target sequence (O00255 whole entry, looked up): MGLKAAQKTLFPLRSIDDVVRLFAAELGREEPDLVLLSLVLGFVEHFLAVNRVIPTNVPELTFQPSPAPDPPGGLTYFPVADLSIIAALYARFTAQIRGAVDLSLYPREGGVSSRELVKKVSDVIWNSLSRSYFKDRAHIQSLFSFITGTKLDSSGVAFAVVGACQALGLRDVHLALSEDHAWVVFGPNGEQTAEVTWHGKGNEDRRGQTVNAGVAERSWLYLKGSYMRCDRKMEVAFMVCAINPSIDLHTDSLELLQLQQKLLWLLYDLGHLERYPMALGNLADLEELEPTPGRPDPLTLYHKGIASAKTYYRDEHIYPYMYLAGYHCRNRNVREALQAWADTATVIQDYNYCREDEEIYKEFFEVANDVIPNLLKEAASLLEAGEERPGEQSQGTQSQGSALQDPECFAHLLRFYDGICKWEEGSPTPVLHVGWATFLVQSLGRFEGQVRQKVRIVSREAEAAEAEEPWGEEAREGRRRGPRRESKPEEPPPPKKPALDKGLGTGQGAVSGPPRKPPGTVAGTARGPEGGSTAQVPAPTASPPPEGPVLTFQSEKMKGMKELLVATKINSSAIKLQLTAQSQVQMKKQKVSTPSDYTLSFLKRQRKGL
# ClpP mod: qHTS Assay for Activators of ClpP. purified B. subtilis ClpP, FRET peptide cleavage, 20 min. 1.9% of 340,000 active. Potency, µM (highest dose often 57.5 µM), for the others: top-dose activity change, negative = active; active = well fitted falling curve with a large enough effect; inconclusive = small, poorly fitted or top-dose-only effect; inactive = no such curve, though single readings can be large or run the other way; also: potency is read from the fitted curve at half-maximal effect; the source files actives as falling curves though it sought activators and does not explain the sign; nearly all actives have a fitted effect of over 65% in size
#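 FRET quenching reversal measured ClpP activation: 10 microg/mL B. subtilis ClpP at pH 8 with the FRET-FV decapeptide, read at 430 nm after 320 nm excitation. The 20-min minus 0-min signal was scaled between DMSO/no-enzyme wells and ADEP (5.8 microM final).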
# CXXC DNA block: MLL CXXC-DNA interaction inhibition; AID 2662; 0.037% of 290,000 active; Q03164; MLL-CXXC / FITC-HOXA9 DNA fluorescence polarization; Potency, µM (doses to about 115 µM), without a hit: at the highest dose activity change, negative = inhibition, hits mostly inhibitors; active = well fitted inhibition curve with a large enough effect in the polarisation, with a control signal flat, not every such curve was filed as active; inconclusive = small, poorly fitted or top-dose-only effect, or effect the other way, or a change in a side signal; inactive = no such curve, though single readings can be large or run the other way; the % refers to the polarisation; also: potency is read from the fitted curve at half-maximal effect
#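 Fluorescence polarization: 7 uM MLL-CXXC (stock) preincubated 5 min with compounds, then 50 nM fluorescein-HOX-A9 DNA (stock) added; 30 min ambient. Buffer 50 mM Tris-HCl pH 7.5, 50 mM NaCl, 1 mM DTT, 0.05% BSA.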
# Menin-MLL FL inh: menin-MLL binding inhibition, fluorescein peptide. Fluorescence polarization, fluorescein-MLL peptide displacement from menin. FP activity change, % at 61.4 µM. 290,000 tested, under 10 active. AID 1766; active = well fitted curve in the direction sought with a large enough effect in the polarisation, not every such curve was filed as active; inconclusive = small, poorly fitted or top-dose-only effect, or effect the other way, or a change in a side signal; inactive = no such curve, though single readings can be large or run the other way; the % refers to the polarisation; also: % of control where 0% means no effect
# Starred values were filed as active, the others as inactive; ? = inconclusive; / = no result given; ! = not confirmed by another sample; [ ] = remark or other dose. This is one part of a sample in which hits are shown more often than they occur.
SMILES,p53 reactivator,Menin MLL FP TR,ClpP mod,CXXC DNA block,Menin-MLL FL inh
CC(=O)N1C(=O)c2cccc3cccc(c23)C(=O)N1C(C)=O,0%,30%,25µM*,11%,4
COc1ccc2c(c1)/C(=C/c1cc(OC)c(OC)c(OC)c1)C(=O)N2,/,/,60%,/,/
COc1cccc2c1Oc1ncccc1N(C(=O)CCC(=O)NCc1ccc(N(C)C)cc1)C2,/,/,-2%,/,/
O=c1[nH]c(N/N=C/c2ccccc2Br)nnc1-c1ccccc1,0%,18%,1%,20%,5
C(=C\c1ccnc2ccccc12)/c1ccc(N2CCN(c3ccc(/C=C/c4ccnc5ccccc45)cc3)CC2)cc1,/,/,-2%,/,/
CCCn1c(SCC#N)nc2c(c1=O)C1(CCCC1)Cc1ccccc1-2,6%,?,-18%,4%,1
Cc1cccc2c(=O)[nH]c3c(-c4nc(-c5ccc(Cl)cc5)cs4)c(O)cn3c12,/,/,4%,/,/
COC[C@H]1CCCN1c1ccc2c(c1)O[C@@H](COCc1ccccc1)CN([C@H](C)c1ccccc1)S2(=O)=O,/,/,5.6µM*,/,/
O=C(Nc1ccc(OC(F)F)cc1)c1nc(SCc2ccccc2F)ncc1Cl,/,/,-1%,/,/
Cc1cc(=O)oc2cc(OCC(=O)NCCCN3CCOCC3)ccc12,/,-3%,28µM*,6%,-1
c1ccc(-c2nc(-c3cnc4ccccc4n3)cs2)cc1,/,/,-2%,/,/
C#CCN(Cc1ccc(OC)cc1)S(=O)(=O)C=C,/,/,0%,/,/
C=CCN1c2ccccc2[C@]23C[C@@H](C(=O)OC)N(S(=O)(=O)c4ccc(Br)cc4)C2=NC(C(=O)OC)=C(C(=O)OC)[C@H]13,/,-12%[11.7 µM],/,/,-1[11.7 µM]
CCCCc1cc(=O)oc2cc(OCC(=O)N(CC)CC)c(Cl)cc12,-2%,-5%,4%,-2%,0
O=C1/C(=C/c2ccco2)CCc2ccccc21,?,-8%,1%,4%,15
COc1cc2c(cc1OC)C(=O)CCC2,/,/,28µM*,/,/
O=C(CSc1nc(-c2cccs2)cc(C(F)(F)F)n1)NCc1ccccc1,-1%,5%,35µM*,4%,6
Cc1cc(C)c(-c2cc(C(F)(F)F)no2)c(=O)[nH]1,-15%,39%,18µM*,12%,3
CCCCNS(=O)(=O)c1ccc(OC)c2ncccc12,-2%,-11%,28µM*,-5%,-1
Cc1ccc2[nH]c3c(=O)n(CCc4cnc[nH]4)cnc3c2c1,15%,-16%,16µM*,10%,-4
Cc1ccc(S(=O)(=O)N(C)C)cc1NC(=O)c1cc(-c2ccco2)nc2ccccc12,5%,/,28µM*,-2%,/
CC1(C)CC(n2c(NCCO)nc3c(c2=O)C2(CCCC2)Cc2ccccc2-3)CCO1 (stereo not given),1%,-7%,32µM*,-8%,4
CC(C)CNC(=O)COc1ccc2c3c(c(=O)oc2c1)CCC3,11%,-15%,25µM*,-18%,-2
O=C(O)C(Cc1cc(I)c(O)c(I)c1)c1ccccc1 (stereo not given),/,5%,/,17%,-4
CC(C)C(=O)N1CCN(c2nc(-c3ccccc3)c3c(c2C#N)CCCC3)CC1,3%,-19%,28µM*,9%,0
SMILES,p53 reactivator,Menin MLL FP TR,ClpP mod,CXXC DNA block,Menin-MLL FL inh
COC(=O)C1=C(C(=O)OC)[C@@H]2N(C)c3ccc(OC)cc3[C@@]23C[C@@H](C(=O)OC)N(S(=O)(=O)c2ccc4c(c2)OCCN4C)C3=N1,/,-2%[11.7 µM],/,/,1[11.7 µM]
COc1cc2c(cc1NC(=O)COc1ccc3ccccc3c1)oc1ccccc12,-2%,5%,3.2µM*,24%,3
Cc1cc(C)n2nc(SCC(=O)N3CCN(c4ccccc4)CC3)nc2n1,-8%,/,32µM*,/,/
CCOC(=O)c1c(NC(=O)c2ccco2)sc2c1CCCCC2,-3%,-3%[11.7 µM],35µM*,-5%,4
O=C(NCc1ccc(Cl)cc1)C1CCN(S(=O)(=O)c2ccc3c(c2)CCCN3C(=O)C2CCC2)CC1,/,/,0%,/,/
CC(=O)Nc1ccc(S(=O)(=O)N2CCN(c3cc(C)nc4ccccc34)CC2)cc1,-28%,38%,-6%,6%,4
COc1ccc(-c2nn(CC(=O)Nc3ccc(Cl)c(Cl)c3)c(=O)c3ccccc23)cc1,10%,10µM*,?,17%,6
C(=C\c1nc(N2CCCCCC2)c2ccccc2n1)/c1ccccc1,?,2%,32µM*,-13%,15
CN(C)c1ccc(/C=C/c2ccc3cc(F)ccc3n2)cc1,/,/,-4%,/,/
CCOC(=O)Cc1c(C)nc2cc(-c3ccc(C(C)(C)C)cc3)[nH]n2c1=O,28%,0%,32µM*,14%,0
CCOC(=O)Nc1nnc(-c2ccccc2OC)s1,2%,0%,3.5µM*,-6%,0
CCC(=O)NC(Cc1ccccc1)c1ccc2c(c1)OCCCO2 (stereo not given),-5%,2%,22µM*,-5%,-1
COc1ccc(C2=Nn3c(nnc3-c3cccc(OC)c3)SC2)cc1,/,2%,/,/,-1
CCCCCN(CCCCC)C(=O)[C@H](CCC(=O)O)NC(=O)[C@H](Cc1ccc(OP(=O)(O)O)cc1)NC(C)=O,/,16%,/,/,-3
Cc1ccc(-c2c3c(=O)n(C)c(=O)n(C)c3cn2-c2cc(C)ccc2O)cc1,/,/,3.5µM*,/,/
CCn1cc(C(=O)NCc2ccco2)c(=O)c2cc(F)c(N3CCN(C(=O)c4ccco4)CC3)cc21,-8%,-13%,28µM*,1%,3
CCc1nc(N2CCC(C)CC2)c2oc3ccccc3c2n1,?,?,32µM*,-5%,3
CCCCCCCCn1c2c(c(=N)c3ccccc31)CCC2,-2%,6%,/,4%,-2
O=[N+]([O-])c1cc(C(F)(F)F)ccc1NCCc1c[nH]c2ccccc12,40µM*,?,-2%,7%,-2
CCNC(=S)N(Cc1ccco1)Cc1cc2cc3c(cc2[nH]c1=O)OCCO3,-3%,-6%,28µM*,?,2
COc1cccc(CNC(=O)c2c[nH]n3c(=O)c(Cl)c(C)nc23)c1,-6%,?,?,6%,-2
O=C(CCN1C(=O)C2C3C=CC(C3)C2C1=O)N1CCN(c2cccc(Cl)c2)CC1 (stereo not given),10%,-7%,-1%,-9%,5
COc1cc(/C=N/NC(=O)c2cc(-c3ccco3)nc3ccccc23)cc(OC)c1O,-3%,/,-16%,0%,2
Cc1ccc(NC(=O)CN(C)C(=O)c2sc3cc(Cl)ccc3c2Cl)cc1,0%,/,4%,/,/
